# Experimental data from PubChem BioAssay (NCI).
# Where “and” joins values, the source holds several entries; their conditions need not be identical. Equal values may be shown once. This is part of a sample that, as a whole, favours compounds with a hit. Of some 79,000 tested, about 15% had one in any assay. Values without a mark were called inactive. Calls of active or inactive are those of the source. Rule as the data show it: active = growth inhibition above about 70%; inactive = the rest.
# Test: NCI Yeast Anticancer Drug Screen. Data for the sgs1 mgt1 strain (AID 161);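 also: 0% = growth of cultures given vehicle only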
# Conditions: S. cerevisiae sgs1 mgt1 strain, stronger effect = higher value
# Procedure: Growth inhibition of yeast strains with defined genetic alterations is measured as a screen for potential anti-cancer activity. Selected strains with alterations in DNA damage repair or cell cycle control were exposed to compounds and growth inhibition was measured relative to vehicle treated controls. The strain used in this assay is sgs1 mgt1
# [1] = at 5.0 µM (retest, dose inferred, filed as 0.5)
# [2] = at 50.0 µM (retest, dose inferred, filed as 5.0)
SMILES,growth inhibition [1],growth inhibition [2],growth inhibition (at 50.0 µM)
O=C1N=C2SC=C(NC(=S)Nc3ccccc3)N2NC12c1ccccc1-c1ccccc12,-8%,44%,25.6%
Cc1cc(C)nc(NS(=O)(=O)c2ccc(Nc3c4ccccc4nc4c(C(=O)NCCO)cccc34)cc2)n1,-9%,56%,-10.7%
O=[N+]([O-])c1cc(Cl)cnc1Br,-50%,-19%,8.35%
Nc1ccc(F)cc1S,31%,100% (active),80.5% (active)
N#CC1=C(N)N(/N=C/c2ccccc2)C(c2ccccc2)C1(C#N)C#N (configuration not stated),5%,76% (active),76.6% (active)
CN1C(=O)c2ccc3ccccc3c2C1=O,27%,54%,43%
C/C=C/SC(=Nc1ccccc1)Nc1ccccc1,-5%,71% (active),90.8% (active)
O=C1Nc2ccc(Br)cc2C1=Nc1ccc2c(c1)OCO2,-12%,8%,9.4%
C[CH2][Sn]([CH2]C)([O]C(=O)C(N)Cc1ccccc1)[O]C(=O)C(N)Cc1ccccc1 (configuration not stated),-21%,59%,16.1%
COc1c(O)c(C=O)c(Br)c(C=O)c1O,16%,96% (active),99% (active)
Cc1cc(N(CCOS(C)(=O)=O)CCOS(C)(=O)=O)ccc1C=Nc1ccc(-c2nc(Cc3ccccc3)sc2C)cc1,23% and 3%,-12% and 43%,85.5% (active) and 85.9% (active)
c1ccc(CCN2CCc3ccccc3C2)cc1,-5%,49%,49.8%
c1ccc2[nH]c(-c3cscn3)nc2c1,-3%,13%,-4% and -3%
Cc1cc(C(C)(C)CC(C)(C)C)ccc1O,-14%,99% (active),93.7% (active)
